From PubChem BioAssay (NCI)
Compounds without any hit were thinned out: in the full panel of roughly 83,000, 20% have a hit.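 Cell lines were cultured in 96-well plates, exposed to a single compound concentration, and assessed for percent growth 48 hours later.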 Values without a mark were called inactive. Activity calls are given as the source filed them.

The molecules below were run on NCI-H522 lung (assay: NCI-60 one-dose screen, 48 h (100 = growth as untreated, 0 = no growth, -100 = all killed)). Settings: 10 µM unless noted.
Procedure: Growth inhibition of the NCI-H522 human Non-Small Cell Lung tumor cell line is measured as a screen for anti-cancer activity. Cells are grown in 96 well plates and exposed to the test compound for 48 hours. Compounds are tested at a single concentration, which is 10^-5 M for most compounds. The reported endpoint is percent growth (GI% or GIPRCNT), where numbers from 0 - 100% represent growth inhibition, and numbers from -100% - 0 represent cell death. For example, a value of 40 represents 60% growth inhibition. A value of 0 means no net growth occurred over the course of the experiment. A value of -40 indicates 40% of cells at the beginning of the experiment died by the end of the experiment. A value of -100 means all cells are dead at the end of the experiment.
NCI-60 Human Tumor Cell Lines Screen was performed using the standard one-dose NCI protocol, which is described in more detail at https://dtp.cancer.gov/discovery_development/nci-60/default.htm.
Compounds with GIPRCNT values below 10 were considered active. Activity score was based on GIPRCNT using the following formula: […]
Score is 0 for GIPRCNT values of 100 or above, 50 for GIPRCNT values of 0, and 100 for GIPRCNT values of -100.

Row | SMILES | growth
1 | CC(=O)Nc1ccc(C)c(Nc2cc(-c3ccc(-n4cccn4)cc3)[nH]n2)c1 | 14.3%
2 | COC[C@@]1(C)CC[C@]2(C)CC[C@]3(C)C(=CC[C@@H]4[C@@]5(C)CCCNC(C)(C)[C@@H]5CC[C@]43C)C2C1 (stereo not given in full) | 76.7%
3 | NC(=O)c1c(NC(=O)c2cccc(OC(F)(F)F)c2)sc2c1CCC(=O)C2 | 20.6%
4 | Fc1ccc(-c2cc3nc(C(Cl)Cl)nc(-c4cccs4)n3n2)cc1 | 78.9%
5 | IP(CCCCCCCCCCSc1n(Cc2ccc3ccccc3c2)c(-c2ccccc2)c(-c2ccccc2)[n+]1Cc1ccc2ccccc2c1)(c1ccccc1)(c1ccccc1)c1ccccc1 | -61.8% (active)
6 | O=C(COc1ccc(C2SCC(=O)N2c2ccc(F)cc2)cc1)c1ccccc1 (stereo not given) | 84.1%
7 | CCOC(=O)c1c(NCC(=O)Nc2ccc(Br)cc2)sc2c1CCCC2 | -48.8% (active)
8 | Cc1ccc(-c2csc(N/N=C/c3nc4ccccc4n3C3CC3)n2)cc1 | -72.4% (active)
9 | COc1ccc([C@H]2[C@H](O)C(=O)N2c2cc(OC)c(OC)c(OC)c2)cc1Cl | -39.7% (active)
10 | CNC(=O)c1cc(N2CCc3cc(NC(=O)Nc4ccc(Cl)c(Cl)c4)ccc32)ccn1 | 68.5%
11 | Nc1n[nH]c2cccc(C#Cc3cccc(NC(=O)c4cccc(OC(F)(F)F)c4)c3)c12 | 49.2%
12 | COc1ccc(S(=O)(=O)n2cc(C=O)c3ccccc32)c(OC)c1 | 97.7%
13 | Cc1cc(=O)n2nc(-c3cn(C)c4ccc(Cl)cc34)sc2n1 | 89.2%
14 | Oc1ccc(CSc2nnc(-c3ccc(Br)cc3)o2)c2cccnc12 | 29.4%
15 | COc1cc2oc(-c3cccc(NC(=O)c4cc(NC(=O)[C@H](C)N)ccc4Cl)c3)cc(=O)c2c(OC)c1OC | 94.9%
16 | Cc1occc1-c1nc2s/c(=C\c3cn(-c4ccccc4)nc3-c3ccccc3)c(=O)n2n1 | 92.3%
17 | COc1cc(/C=N/n2cnc3oc(-c4ccccc4)cc3c2=N)cc(CN2CCOCC2)c1O | 61.1%
18 | CCCC(=O)NC(c1cccnc1)c1ccc2c(C)ccnc2c1O (stereo not given) | 0.954% (active)
19 | Cn1cc(-c2nn3c(=O)cc(-c4ccccc4)nc3s2)c2cc(F)ccc21 | -37.4% (active)
20 | COc1ccc(N)cc1C(=O)Nc1cccc(-c2cc(=O)c3c(OC)c(OC)c(OC)cc3o2)c1 | 60.5%

Row | SMILES | growth
21 | CN1CCN(c2ccc3c(C(N)=O)c(NC(=O)c4ccc(C(C)(C)C)cc4)sc3c2)CC1 | 103%
22 | O=c1oc2ccc(-c3ccc(F)cc3F)cc2c(=O)n1-c1ccc(F)c(F)c1 | -2.51% (active)
23 | CN1C(=O)/C(=C/C=C/c2ccco2)SC1=S | 71.3%
24 | O=C(COc1ccc(C2SCC(=O)N2c2ccccc2)cc1)c1ccccc1 (stereo not given) | 80.6%
25 | C/C(=C(/C)C1CC1CCN(C(=O)c1ccccn1)S(=O)(=O)c1ccc(C)cc1)C1CCCCC1 (stereo not given) | 85.1%
26 | N#Cc1c(-c2cccs2)cc(-c2cnccn2)nc1SCC(=O)NNC(=S)Nc1ccc(F)cc1 | 95.5%
27 | COc1cc(C(=O)C[n+]2ccc3ccccc3c2)cc(OC)c1OC | 92.9%
28 | C[C@@H]1C[C@H]2C(=O)OCC(NC(=O)[C@H](Cc3cc(F)cc(F)c3)NC(=O)Nc3ccc(Cl)cc3F)C(=O)N3CCC[C@H]3C(=O)N3CCCC[C@H]3C(=O)N[C@@H](C)C(=O)N2C1 (stereo not given in full) | 17.2%
29 | CC(=O)Nc1nc2c(s1)C1=CC[C@H]3[C@@H]4CC[C@H](C(C)=O)[C@@]4(C)CC[C@@H]3[C@@]1(C)CC2 | 90.8%
30 | Cc1nn(-c2ccccc2)cc1/C=N/Nc1nc(Nc2ccccc2)nc(Nc2ccc(S(N)(=O)=O)cc2)n1 | 0.777% (active)
31 | O=c1[nH]c2cc(Cl)ccc2n1C1CCN(c2ccc3nnc(Cl)n3n2)CC1 | 87.2%
32 | NC(=S)N/N=C(/C=C/c1cn(-c2ccccc2)nc1-c1ccc(Cl)cc1)c1cc2ccccc2oc1=O | 46.9%
33 | O=C1c2cc(Br)ccc2-n2c1nc1cc(Br)ccc1c2=O | 68.9%
34 | O=C(O)c1ccc(-n2cc(CNc3ccc(Cl)cc3)c(-c3ccc(F)cc3)n2)cc1 | 91.2%
35 | COc1ccc(C(=O)n2cc(C=O)c3ccccc32)cc1 | 98.6%
36 | C=C(C)[C@@H]1CC[C@]2(C(=O)ON)CC[C@]3(C)[C@H](CC[C@@H]4[C@@]5(C)C/C(=C/c6ccc(Br)cc6)C(=O)C(C)(C)[C@@H]5CC[C@]43C)[C@@H]12 | 66.8%
37 | CCNCCCn1c2c(c3cc(OC)c(OC)cc3c1=O)C(=O)c1cc(OC)cnc1-2 | 13.4%
38 | Cc1ccccc1NC1CC(=O)N(c2ccc(Cl)cc2Cl)C1=O (stereo not given) | 95.7%
39 | COc1ccc(OC)c(NC2=C(Cl)C(=O)C(C)=C(C)C2=O)c1 | 87.2%
40 | O=C(N/N=C\c1ccc(Cl)cc1)c1ccc2nc(-c3ccc(Br)cc3)[nH]c2c1 | 10.5%
